PubChem BioAssay AID504766 (The Scripps Research Institute Molecular Screening Center, 2011)
In all, about 340,000 compounds went through this assay and about 3,400 (1%) were called active. The sample holds actives, similar compounds and a random draw of the others, so the mix is not that of the screen. Unmarked numbers belong to inactive results.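 The calls were made as follows: active = inhibition above the mean over all tested compounds plus 3 SD (cut at about 4.2% in these data); inactive = the rest.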

biological target: Nuclear receptor subfamily 0 group B member 1 (Homo sapiens) (UniProt P51843); assay: relief of DAX1 transcriptional repression – cell-based, HEK293, Gal4-DAX1, luciferase luminescence, primary screen (AID 504766); settings: HEK293 Gal4-DAX1 luciferase reporter, at 6.75 µM, active compounds read high;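 also: 0% = DAX1-transfected cells with DMSO and 100% = empty-vector control cells with DMSO; inhibition shows as a rise in luminescence from relieved DAX1 repression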
Sequence (P51843 207-470 limits assumed): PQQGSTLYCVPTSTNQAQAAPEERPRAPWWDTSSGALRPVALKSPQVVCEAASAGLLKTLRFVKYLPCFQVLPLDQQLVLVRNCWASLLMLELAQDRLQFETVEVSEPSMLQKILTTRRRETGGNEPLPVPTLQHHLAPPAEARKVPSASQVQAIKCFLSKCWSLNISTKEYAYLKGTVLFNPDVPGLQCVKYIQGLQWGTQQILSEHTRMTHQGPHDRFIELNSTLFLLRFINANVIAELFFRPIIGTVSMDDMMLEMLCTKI

| SMILES | inhibition |
| --- | --- |
| CCOC(=O)c1c(C)[nH]c(C)c1C(=O)COC(=O)/C=C/c1cccc([N+](=O)[O-])c1 | 0.45% |
| CC1C/C(=N/NC(=O)c2cccs2)CC(C)(C)C1 (stereo unspecified) | 5.93% (active) |
| O=C(CSc1nnc2ccc(-c3ccncc3)nn12)N1CCCCC1 | 4.62% (active) |
| COc1cc2sc(C)nc2cc1C | -1.73% |
| COc1ccc(C=C2CCC3C(CCCC34OCCO4)C2=O)cc1 (stereo unspecified) | 1.37% |
| Cc1cc(OCC(=O)Nc2nccs2)c2c(C)c(C)c(=O)oc2c1 | 0.98% |
| CSc1ncnc2c1ncn2CCCNCc1ccco1 | 0.14% |
| O=C(Nc1ccc2nccnc2c1)c1ccco1 | 5.48% (active) |
| C[C@@H]1CN([C@@H](C)CO)C(=O)c2c(c3ccccc3n2C)-c2ccccc2CO[C@H]1CN(C)C(=O)C1CC1 | 0.47% |
| CCOc1ccc(S(=O)(=O)NCCC(=O)NNC(=O)c2ccc(F)cc2)cc1 | 1.04% |
| O=C(Cc1c(O)c2ccccc2[nH]c1=O)NCc1ccccc1 | 1.32% |
| O=S1(=O)CCN(C2CCCCCCCCCCC2)CC1 | -0.26% |
| COc1ccc(OCc2n[nH]c(=S)n2N)cc1 | 0.95% |
| O=C(CCC(=O)c1cccs1)Nc1nc2ccccc2s1 | 0.63% |
| CC1=C(C)CC(C(=O)NC(C)CCc2ccccc2)C(C(=O)O)C1 (stereo unspecified) | 4.67% (active) |
| O=C(NC1CCCCCCC1)c1cccs1 | 0.85% |
| CCC1NC(=O)c2cccnc2-n2c1nc1ccc(C)cc1c2=O (stereo unspecified) | 0.22% |
| CC(C)NC(=S)NN=C1CCCCCCCCCCC1 | -0.27% |
| O=[N+]([O-])c1ccc(C(S(=O)(=O)Cc2ccccc2)S(=O)(=O)Cc2ccccc2)cc1 | 1.99% |
| COC(=O)c1ccccc1N=NNc1ccc([N+](=O)[O-])cc1 | 2.03% |
| C[C@H]1CN([C@@H](C)CO)C(=O)CCCn2cc(nn2)CO[C@@H]1CN(C)S(=O)(=O)c1ccccc1C#N | 0.36% |
